Measured values published in PMC11006913.
Numbering of substitutions follows the chain as printed.

Key:
Experiment in all cases: PBM; 200 nM protein, PBS
Settings in all cases: dsDNA, one strand shown
SIX6 [1] = molecular target: T1, SIX6 (Homo sapiens, UniProt O95475 114-200, L167I)
T1 sequence: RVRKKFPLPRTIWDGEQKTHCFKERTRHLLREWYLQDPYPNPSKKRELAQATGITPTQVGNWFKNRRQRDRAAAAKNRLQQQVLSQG

SIX6 [2] = molecular target: T2, SIX6 (Homo sapiens, UniProt O95475 114-200, L143V)
T2 sequence: T1 sequence with L30V, I54L

SIX6 [3] = molecular target: T3, SIX6 (Homo sapiens, UniProt O95475 114-200, H141N)
T3 sequence: T1 sequence with H28N, I54L

SIX6 [4] = molecular target: T4, SIX6 (Homo sapiens, UniProt O95475 114-200, T165P)
T4 sequence: T1 sequence with T52P, I54L

SIX6 [5] = molecular target: T5, SIX6 (Homo sapiens, UniProt O95475 114-200, L167M)
T5 sequence: T1 sequence with I54M

SIX6 [6] = molecular target: T6, SIX6 (Homo sapiens, UniProt O95475 114-200, L143M)
T6 sequence: T1 sequence with L30M, I54L

SIX6 [7] = molecular target: T7, SIX6 (Homo sapiens, UniProt O95475 114-200, L143I)
T7 sequence: T1 sequence with L30I, I54L

SIX6 [8] = molecular target: T8, SIX6 (Homo sapiens, UniProt O95475 114-200, T165G)
T8 sequence: T1 sequence with T52G, I54L

SIX6 [9] = molecular target: T9, SIX6 (Homo sapiens, UniProt O95475 114-200, T139Q)
T9 sequence: T1 sequence with T26Q, I54L

SIX6 [10] = molecular target: T10, SIX6 (Homo sapiens, UniProt O95475 114-200, T165A)
T10 sequence: T1 sequence with T52A, I54L

SIX6 [11] = molecular target: T11, SIX6 (Homo sapiens, UniProt O95475 114-200, L167V)
T11 sequence: T1 sequence with I54V

SIX6 [12] = molecular target: T12, SIX6 (Homo sapiens, UniProt O95475 114-200)
T12 sequence: T1 sequence with I54L

SIX6 [13] = molecular target: T13, SIX6 (Homo sapiens, UniProt O95475 114-200, T165I)
T13 sequence: T1 sequence with T52I, I54L

For CGGCCTTC, the binding signal (SIX6 [1]) was 8.62 upbm affinity estimate (log intensity, higher = more binding, comparable within an allelic series), the binding signal (SIX6 [2]) was 8.87 upbm affinity estimate (log intensity, higher = more binding, comparable within an allelic series) and the binding signal (SIX6 [3]) was 8.82 upbm affinity estimate (log intensity, higher = more binding, comparable within an allelic series). For the same sequence, the binding signal (SIX6 [4]) was 9 upbm affinity estimate (log intensity, higher = more binding, comparable within an allelic series), the binding signal (SIX6 [5]) was 8.83 upbm affinity estimate (log intensity, higher = more binding, comparable within an allelic series) and the binding signal (SIX6 [6]) was 8.77 upbm affinity estimate (log intensity, higher = more binding, comparable within an allelic series). The binding signal (SIX6 [7]) was 8.94 upbm affinity estimate (log intensity, higher = more binding, comparable within an allelic series), the binding signal (SIX6 [8]) was 8.84 upbm affinity estimate (log intensity, higher = more binding, comparable within an allelic series) and the binding signal (SIX6 [9]) was 8.59 upbm affinity estimate (log intensity, higher = more binding, comparable within an allelic series). For the same sequence, the binding signal (SIX6 [10]) was 8.81 upbm affinity estimate (log intensity, higher = more binding, comparable within an allelic series), the binding signal (SIX6 [11]) was 8.94 upbm affinity estimate (log intensity, higher = more binding, comparable within an allelic series) and the binding signal (SIX6 [12]) was 8.77 upbm affinity estimate (log intensity, higher = more binding, comparable within an allelic series). For the same sequence, the binding signal (SIX6 [13]) was 8.7 upbm affinity estimate (log intensity, higher = more binding, comparable within an allelic series).

In the case of TAGTATCA, the binding signal (SIX6 [1]) is reported as 11.3 upbm affinity estimate (log intensity, higher = more binding, comparable within an allelic series), the binding signal (SIX6 [2]) is reported as 10.6 upbm affinity estimate (log intensity, higher = more binding, comparable within an allelic series) and the binding signal (SIX6 [3]) is reported as 11.1 upbm affinity estimate (log intensity, higher = more binding, comparable within an allelic series). For the same sequence, the binding signal (SIX6 [4]) was 10 upbm affinity estimate (log intensity, higher = more binding, comparable within an allelic series), the binding signal (SIX6 [5]) was 10.8 upbm affinity estimate (log intensity, higher = more binding, comparable within an allelic series) and the binding signal (SIX6 [6]) was 11 upbm affinity estimate (log intensity, higher = more binding, comparable within an allelic series). The binding signal (SIX6 [7]) was 10.4 upbm affinity estimate (log intensity, higher = more binding, comparable within an allelic series), the binding signal (SIX6 [8]) was 11.3 upbm affinity estimate (log intensity, higher = more binding, comparable within an allelic series) and the binding signal (SIX6 [9]) was 11.3 upbm affinity estimate (log intensity, higher = more binding, comparable within an allelic series). For the same sequence, the binding signal (SIX6 [10]) was 11.2 upbm affinity estimate (log intensity, higher = more binding, comparable within an allelic series), the binding signal (SIX6 [11]) was 11.1 upbm affinity estimate (log intensity, higher = more binding, comparable within an allelic series) and the binding signal (SIX6 [12]) was 11 upbm affinity estimate (log intensity, higher = more binding, comparable within an allelic series). For the same sequence, the binding signal (SIX6 [13]) was 11 upbm affinity estimate (log intensity, higher = more binding, comparable within an allelic series).

GGTATCAA was tested, and the binding signal (SIX6 [1]) was 11.6 upbm affinity estimate (log intensity, higher = more binding, comparable within an allelic series), the binding signal (SIX6 [2]) was 10.6 upbm affinity estimate (log intensity, higher = more binding, comparable within an allelic series) and the binding signal (SIX6 [3]) was 11.7 upbm affinity estimate (log intensity, higher = more binding, comparable within an allelic series). The binding signal (SIX6 [4]) was 9.74 upbm affinity estimate (log intensity, higher = more binding, comparable within an allelic series), the binding signal (SIX6 [5]) was 11 upbm affinity estimate (log intensity, higher = more binding, comparable within an allelic series) and the binding signal (SIX6 [6]) was 11.4 upbm affinity estimate (log intensity, higher = more binding, comparable within an allelic series). The binding signal (SIX6 [7]) was 10.6 upbm affinity estimate (log intensity, higher = more binding, comparable within an allelic series), the binding signal (SIX6 [8]) was 11.6 upbm affinity estimate (log intensity, higher = more binding, comparable within an allelic series) and the binding signal (SIX6 [9]) was 11.5 upbm affinity estimate (log intensity, higher = more binding, comparable within an allelic series). The binding signal (SIX6 [10]) was 11.6 upbm affinity estimate (log intensity, higher = more binding, comparable within an allelic series), the binding signal (SIX6 [11]) was 11.4 upbm affinity estimate (log intensity, higher = more binding, comparable within an allelic series) and the binding signal (SIX6 [12]) was 11.4 upbm affinity estimate (log intensity, higher = more binding, comparable within an allelic series). For the same sequence, the binding signal (SIX6 [13]) was 11.4 upbm affinity estimate (log intensity, higher = more binding, comparable within an allelic series).

In the case of ATGGGGGC, the binding signal (SIX6 [1]) is reported as 8.95 upbm affinity estimate (log intensity, higher = more binding, comparable within an allelic series), the binding signal (SIX6 [2]) is reported as 8.73 upbm affinity estimate (log intensity, higher = more binding, comparable within an allelic series) and the binding signal (SIX6 [3]) is reported as 9.01 upbm affinity estimate (log intensity, higher = more binding, comparable within an allelic series). For the same sequence, the binding signal (SIX6 [4]) was 8.77 upbm affinity estimate (log intensity, higher = more binding, comparable within an allelic series), the binding signal (SIX6 [5]) was 8.95 upbm affinity estimate (log intensity, higher = more binding, comparable within an allelic series) and the binding signal (SIX6 [6]) was 8.95 upbm affinity estimate (log intensity, higher = more binding, comparable within an allelic series). The binding signal (SIX6 [7]) was 8.81 upbm affinity estimate (log intensity, higher = more binding, comparable within an allelic series), the binding signal (SIX6 [8]) was 8.95 upbm affinity estimate (log intensity, higher = more binding, comparable within an allelic series) and the binding signal (SIX6 [9]) was 9.11 upbm affinity estimate (log intensity, higher = more binding, comparable within an allelic series). For the same sequence, the binding signal (SIX6 [10]) was 8.97 upbm affinity estimate (log intensity, higher = more binding, comparable within an allelic series), the binding signal (SIX6 [11]) was 8.97 upbm affinity estimate (log intensity, higher = more binding, comparable within an allelic series) and the binding signal (SIX6 [12]) was 8.87 upbm affinity estimate (log intensity, higher = more binding, comparable within an allelic series). For the same sequence, the binding signal (SIX6 [13]) was 8.97 upbm affinity estimate (log intensity, higher = more binding, comparable within an allelic series).

For ACGGGCGG, the binding signal (SIX6 [1]) was 8.9 upbm affinity estimate (log intensity, higher = more binding, comparable within an allelic series), the binding signal (SIX6 [2]) was 8.8 upbm affinity estimate (log intensity, higher = more binding, comparable within an allelic series) and the binding signal (SIX6 [3]) was 8.96 upbm affinity estimate (log intensity, higher = more binding, comparable within an allelic series). For the same sequence, the binding signal (SIX6 [4]) was 8.88 upbm affinity estimate (log intensity, higher = more binding, comparable within an allelic series), the binding signal (SIX6 [5]) was 8.9 upbm affinity estimate (log intensity, higher = more binding, comparable within an allelic series) and the binding signal (SIX6 [6]) was 8.96 upbm affinity estimate (log intensity, higher = more binding, comparable within an allelic series). For the same sequence, the binding signal (SIX6 [7]) was 8.91 upbm affinity estimate (log intensity, higher = more binding, comparable within an allelic series), the binding signal (SIX6 [8]) was 9.03 upbm affinity estimate (log intensity, higher = more binding, comparable within an allelic series) and the binding signal (SIX6 [9]) was 9.17 upbm affinity estimate (log intensity, higher = more binding, comparable within an allelic series). For the same sequence, the binding signal (SIX6 [10]) was 9.02 upbm affinity estimate (log intensity, higher = more binding, comparable within an allelic series), the binding signal (SIX6 [11]) was 8.77 upbm affinity estimate (log intensity, higher = more binding, comparable within an allelic series) and the binding signal (SIX6 [12]) was 8.94 upbm affinity estimate (log intensity, higher = more binding, comparable within an allelic series). The binding signal (SIX6 [13]) was 8.98 upbm affinity estimate (log intensity, higher = more binding, comparable within an allelic series).

For CGATACCA, the binding signal (SIX6 [1]) was 10.8 upbm affinity estimate (log intensity, higher = more binding, comparable within an allelic series), the binding signal (SIX6 [2]) was 10 upbm affinity estimate (log intensity, higher = more binding, comparable within an allelic series) and the binding signal (SIX6 [3]) was 10.8 upbm affinity estimate (log intensity, higher = more binding, comparable within an allelic series). For the same sequence, the binding signal (SIX6 [4]) was 9.44 upbm affinity estimate (log intensity, higher = more binding, comparable within an allelic series), the binding signal (SIX6 [5]) was 10.3 upbm affinity estimate (log intensity, higher = more binding, comparable within an allelic series) and the binding signal (SIX6 [6]) was 10.7 upbm affinity estimate (log intensity, higher = more binding, comparable within an allelic series). For the same sequence, the binding signal (SIX6 [7]) was 10.1 upbm affinity estimate (log intensity, higher = more binding, comparable within an allelic series), the binding signal (SIX6 [8]) was 11 upbm affinity estimate (log intensity, higher = more binding, comparable within an allelic series) and the binding signal (SIX6 [9]) was 11.1 upbm affinity estimate (log intensity, higher = more binding, comparable within an allelic series). The binding signal (SIX6 [10]) was 10.8 upbm affinity estimate (log intensity, higher = more binding, comparable within an allelic series), the binding signal (SIX6 [11]) was 10.6 upbm affinity estimate (log intensity, higher = more binding, comparable within an allelic series) and the binding signal (SIX6 [12]) was 10.8 upbm affinity estimate (log intensity, higher = more binding, comparable within an allelic series). For the same sequence, the binding signal (SIX6 [13]) was 10.6 upbm affinity estimate (log intensity, higher = more binding, comparable within an allelic series).
